Compound activity from PubChem BioAssay.
aSyn 5UTR act: Activators via SNCA 5'UTR binding, MLPCN | alpha-synuclein 5'UTR reporter, activators screen | actives 7.1% (n = 300,000) | activity score, % (tested at 7.5 µM), hits read low | AID 1814; in the data active = activity score below about -60%
The depositor's hits bear a star. Only a sample is shown.

SMILES	aSyn 5UTR act
O=c1c2ccccc2ncn1CCOc1ccccc1[N+](=O)[O-]	-63*
O=C(/C=C/c1cccs1)c1ccc(NC(=O)c2cccc(Br)c2)cc1	-85*
COc1ccc(C(=O)Cc2cc3cccc(OC)c3oc2=O)cc1	-79*
CN(C)CCN(C(=O)c1ccc2c(c1)CCCC2)c1nc2cc3c(cc2s1)OCCO3	-75*
CN(C)c1ccc(/C=C/c2cccc[n+]2[O-])cc1	-101*
O=C(CCc1ccccc1)Nc1ccccc1[N+](=O)[O-]	-83*
CCN1CCN(Cc2ccc(NC(=O)Nc3ccc(OC)cc3)cc2)CC1	-74*
Cc1cc(N2C(=O)C(O)=C(C(=O)c3cc4ccccc4o3)C2c2ccc(OC(C)C)cc2)no1 (configuration not stated)	-91*
N#C/C(=C/c1ccc(O)c(O)c1)c1nc2ccccc2[nH]1	-148*
CCN(CC)Cc1c(O)ccc2c(=O)c(-c3ccccc3)coc12	-64*
CC1CCN(c2nc3ccc(C(=O)NCCCN4CCCCC4)cc3s2)CC1	-282*
COc1cc(/C=C/C(=O)NC(C)(C)C)ccc1OCc1ccccc1	59
O=C(NNC(=O)c1ccccc1Br)c1cccc(Cl)c1	-92*
N#CC(=C1CCCC1)c1nc(-c2ccccc2)cs1	-187*
Cc1ccc(Nc2cc(-n3cccn3)ncn2)c(C)c1	-170*
Cc1csc2nc(CSc3nc4ccccc4o3)c(Br)n12	-129*
COCCCNC(=O)c1ccc(N2CCCC2)c(NS(=O)(=O)c2ccc(C)cc2)c1	-73*
O=C(Nc1ccc2c(c1)OCO2)N1CCCc2ccccc21	-103*
CCOC(=O)c1cnc(SCCc2ccccc2)nc1N	-102*
O=C(/C=C/c1ccccc1Cl)Nc1ccc(Cl)cn1	-118*
CCCCOC(=O)/C(=C/c1cn(C)c2ccccc12)NC(=O)c1ccc(OC)cc1	-100*
COc1ccc(OC)c(-c2cc(C(=O)Nc3c(C)nn(Cc4ccc(Cl)cc4)c3C)no2)c1	58
O=C(O)CSCC(=O)Nc1ccc(C2CCCCC2)cc1	108
COc1ccc(/C=C/c2nc(N)nc(-c3ccccc3O)n2)cc1	-116*
CC(C)c1ccc2[nH]c(O)c(N=NC(=O)c3cccc(S(=O)(=O)Nc4ccc(Cl)cc4)c3)c2c1	79
SMILES	aSyn 5UTR act
CCCn1cc(NC(=O)c2cc(-c3ccccc3)on2)cn1	-134*
O=[N+]([O-])c1cccc2ccc(/C=C/c3ccc(F)cc3)nc12	-291*
Cc1cc(C)c2nc(-n3nc(C)cc3N)cc(C)c2c1	-162*
O=C(CSc1ccc(F)cc1)NC1CCCCC1	-69*
COc1ccc2c(c1)O/C(=C\c1ccco1)C2=O	-119*
CCOC(=O)c1cccc(NC(=O)c2ccco2)c1	-77*
Cc1ccc(Nc2ncnc3ccccc23)cc1	-114*
CCSc1ccc(NC(=O)c2cccnc2)cc1	-66*
C/C(=N\NC(=O)c1ccc(CSc2nncn2C)cc1)c1cccs1	-62*
COc1cccc(/C=C/c2ccc3cccc(O)c3n2)c1OC	-74*
Cc1coc2c1C(=O)C(=O)c1c-2ccc2c1CCCC2(C)C	63
CC1(C)CC(=O)C(N=Nc2cccc(S(=O)(=O)N3CCOCC3)c2)=C(O)C1	41
CC(=O)c1coc2c1cc(O)c1ccccc12	-83*
COc1ccc(NC(=O)c2ccc(-c3csc(C)n3)cc2)cc1	-195*
CCS(=O)(=O)c1ccc2oc(Nc3ccccc3Br)nc2c1	-108*
Oc1ccccc1N=Nc1nc(-c2ccccc2)c(-c2ccccc2)[nH]1	107
COc1ccc(N(C)C2=NS(=O)(=O)c3ccccc32)cc1	-70*
O=C(CSc1nc2ccccc2s1)c1ccc(O)cc1O	-66*
Cc1cc(O)c(C2=Nc3ccccc3SC(c3ccc(Cl)cc3)C2)c(=O)o1 (configuration not stated)	-261*
CC(C)(C)c1ccc(N2C(=O)Cc3c2nc(N)c(C#N)c3N)cc1	-109*
Clc1ccccc1CSc1nnc(-c2ccncc2)o1	-127*
O=C1C(C=NCc2cccnc2)=C(O)c2ccccc21	-186*
COc1cccc(NC(=O)c2cc(=O)c3ccccc3o2)c1	-72*
CCOC(=O)c1cccc(NC(=O)c2cc3ccccc3o2)c1	-110*
C(C#CCCCCCCCCC[n+]1ccccc1)#CCCCCCCCCC[n+]1ccccc1	73
SMILES	aSyn 5UTR act
CC(/C=C/c1ccco1)=N/NC(=O)OC(C)(C)C	-129*
COc1ccc(C(=O)CNc2ccccc2Br)cc1	-181*
Cc1cc(-c2ccccc2)nc(N/N=C/c2ccco2)n1	-126*
O=C(Nc1ccc2c(c1)nc1n2CCN(Cc2ccccc2)C1)c1cccs1	-91*
CN(C(=O)c1ccco1)c1nc(-c2ccccc2)cs1	-158*
Cc1nc(N)sc1-c1csc(N(C)c2ccc(O)cc2)n1	-127*
COc1cc(C)ccc1OCc1cc(C(=O)N2CCC(c3ccc(F)cc3)C2)no1 (configuration not stated)	-175*
O=C(Nc1ccccc1)ON=C1CCCC1	-82*
O=C(c1ccc(OC(F)(F)F)cc1)c1ncc[nH]1	-83*
Cc1nc2c(C(=O)N3CCCCC3)cnn2c(C)c1Cc1ccccc1F	-117*
COc1ccc(C(=O)CSc2cc(C)[nH]c(=O)n2)cc1	-86*
Cc1ccc(Oc2nnc(-c3ccc(C)cc3)c3ccccc23)cc1	-93*
O=C(CCc1nnc(CCCc2ccccc2)o1)N1CCCCCC1	-149*
Cc1ccc(C(=O)Nc2ccc3c(c2)OCCO3)c(Cl)c1	80
O=C(Nc1ccc(-c2cn3ccccc3n2)cc1)c1cccs1	-129*
CCC(=O)Nc1c(C(=O)Nc2ccc3c(c2)OCCO3)oc2ccccc12	-143*
COc1ccc2nc(C)cc(N/N=C/c3cccc(OC)c3O)c2c1	100
COc1ccc(-c2csc(-n3ncc(C(=O)O)c3C(F)(F)F)n2)cc1	-76*
c1ccc(C2=NNC(=NC3CC3)SC2)cc1	58
CCCSc1ccc(C(=O)Nc2ccc(F)cc2F)cn1	-87*
O=C(CSc1ccccn1)c1ccc(F)cc1	-130*
Clc1ccccc1-c1nc2ccccc2[nH]1	-113*
Oc1ccccc1C1=Nc2nc3ccccc3n2C(c2ccccc2)C1 (configuration not stated)	-214*
O=C(NC(=S)Nc1cccc2cccnc12)c1cccs1	-63*
Oc1cccc(/C=N/Nc2ncnc3c2ncn3Cc2ccccc2)c1	-77*
SMILES	aSyn 5UTR act
CCOC(=O)c1ccc(-c2ccc(/C=N/NC(=O)Cc3nnc(N)s3)o2)cc1	-83*
CCOc1ccc2oc(C(=O)Nc3ccc(N4CCOCC4)cc3)c(C)c2c1	-69*
O=C(CCCc1ccccc1)Nc1cccc([N+](=O)[O-])c1	-161*
Cc1cccc(CS(=O)(=O)c2ncc(Cl)c(C(=O)Nc3nnc(C(C)C)s3)n2)c1	-98*
Cc1cc2cc(CNC(=O)Nc3ccccc3)ccc2[nH]1	-98*
Fc1ccccc1/C=N/Nc1ccc(Cl)nn1	-110*
COc1ccc(-c2cn3cc(C)ccc3n2)cc1F	77
CCCCN1C(=O)Cc2c1nc(N)c1c(N)nc(N(CCC)CCC)c(C#N)c21	55
O=C(Nc1ccc(N2CCCCC2)cc1)C(Cl)c1ccccc1 (configuration not stated)	-236*
CCCCn1c(/C=N/Nc2nc3ccccc3[nH]2)nc2ccccc21	-433*
CC(=O)c1ccc(/C=C/c2nc3ccccc3n2C)o1	-91*
CCOC(=O)c1cnc(-n2nc(C)cc2C)nc1NNc1ncc(-c2ccccc2)cn1	83
COc1ccc(C(=O)Nc2ccc3c(c2)nc2n3CCSC2)cc1	-67*
